# Measured values reported in PubChem BioAssay AID588727 (Southern Research Specialized Biocontainment Screening …, 2011).
# About 450 (0.13%) of roughly 350,000 compounds were called active. How the calls were made is not given here. These entries were drawn from the full list. Measured potencies and affinities stand elsewhere.
# Experiment: inhibitors of VEEV TC-83 cytopathic effect, confirmation, Vero cells (AID 588727)
# Settings: VEEV TC-83 cytopathic effect inhibition, at 20 µM
# [1] = stronger effect = higher value unless noted
# [2] = measured here: 10K pilot screen inhibition, stronger effect = higher value
smiles,measurement,setting,value
O=C(CSc1ncn[nH]1)N/N=C/c1ccc(Br)cc1,inhibition,[1],0.58% (inactive)
Cc1ccccc1NC(=O)COC(=O)C1C2CC3OC(=O)C1C3C2 (configuration not stated),inhibition,[1],0.18% (inactive)
Cc1nc2c(c(=O)n1CCC1=CCCCC1)c1nc3ccccc3nc1n2/N=C/c1ccccc1,inhibition,[1],inactive
Cc1onc(-c2ccccc2)c1-c1nnc(CN2CCN(S(=O)(=O)c3ccccc3F)CC2)o1,inhibition,[1],7.39% (inactive)
COc1ccc(C(=O)NC(=O)Nc2ncccc2C)cc1,inhibition,[1],3.84% (inactive)
Cc1ccc(C(=O)NCC(=O)Nc2ncccc2C)s1,inhibition,[1],inactive
CCCCc1nc2sc3c(c2c(=O)n1NC(=O)c1ccco1)CC(C)(C)OC3,inhibition,[1],0.57% (inactive)
OCCNC(=S)NCc1ccccc1,inhibition,[1],0.77% (inactive)
O=C(NCC(=O)N(c1cccc(F)c1)C(C(=O)NC1CCCC1)c1cccnc1)c1cccs1 (configuration not stated),inhibition,[1],inactive
Cc1sc2nc(CN(C(=O)c3cccs3)C3CCCC3)[nH]c(=O)c2c1C,inhibition,[1],5.66% (inactive)
O=C(C1CCCCC1)N(Cc1nc2sc3c(c2c(=O)[nH]1)CCCC3)Cc1cccs1,inhibition,[1],2.95% (inactive)
Cc1n[nH]c(=S)n1/N=C/c1ccc(-c2ccccc2[N+](=O)[O-])o1,inhibition,[1],2.62% (inactive)
Clc1ccccc1-c1ccc(/C=N/n2cnnc2)o1,inhibition,[1],1.39% (inactive)
Cc1ccc(-c2ccc(/C=N\n3cnnc3)o2)c(Br)c1,inhibition,[1],1.33% (inactive)
Cc1nnc(C)n1/N=C/c1ccc(-c2ccccc2Cl)o1,inhibition,[1],inactive
S=c1[nH]nc(-c2cccc(Cl)c2)n1/N=C/c1ccc(-c2ccccc2Br)o1,inhibition,[1],23.7% (inactive)
S=c1[nH]nc(-c2ccccn2)n1/N=C/c1ccc(-c2ccccc2Cl)o1,inhibition,[1],24.7% (inactive)
COc1ccc(CNC(=O)CNC(C)c2ccc(F)cc2)cc1 (configuration not stated),inhibition,[1],inactive
O=C(Cn1nc(Cc2cccnc2)c2ccccc2c1=O)NCc1ccc(F)cc1,inhibition,[1],"0% [measured here: 10K pilot screen inhibition, stronger effect = higher value]"
same,outcome,[1],inactive
Cc1ccc(NC(=O)CSc2ncn[nH]2)cc1S(=O)(=O)N1CCOCC1,inhibition,[1],0.49% (inactive)
O=C(CNS(=O)(=O)c1ccccc1)OCc1cccc([N+](=O)[O-])c1,inhibition,[1],6.33% (inactive)
CN1CCN(c2nc3c(c(=O)[nH]c(=O)n3C)n2CCOc2ccccc2)CC1,inhibition,[1],1.82% (inactive)
COC(=O)C(NC(=O)CCC(=O)N[C@@H](C(=O)OC)c1ccccc1)c1ccccc1 (some centres not stated),inhibition,[1],0.43% (inactive)
O=C(Nc1ccccc1Cl)OC1CCCCC1,inhibition,[1],0.52% (inactive)
Cc1c(C(=O)N(C)Cc2ccc(OC(F)F)cc2)oc2ccccc12,inhibition,[1],inactive
Cn1c(=O)c2c(nc(N/N=C/c3c(O)n(C4CCCCC4)c(=S)[nH]c3=O)n2C)n(C)c1=O,inhibition,[1],0.22% (inactive)
C/C(=N\NC(=O)c1ccncc1)c1c(O)n(Cc2ccccc2)c(=O)[nH]c1=O,inhibition,[1],2.16% (inactive)
CNc1ccc(Br)cc(C(=O)/C=C/c2cccc(OC)c2OC)c1=O,inhibition,[1],13.1% (inactive)
CNc1ccc(Br)cc(C(=O)/C=C/c2ccc(OC)cc2OC)c1=O,inhibition,stronger effect = higher value,1.14% (inactive)
same,inhibition,[2],6.96%
CNc1ccc(Br)cc(C(=O)/C=C/c2ccc(OC)cc2)c1=O,inhibition,[1],7.55% (inactive)
CNc1ccc(Br)cc(C(=O)/C=C/c2ccc3c(c2)OCO3)c1=O,inhibition,stronger effect = higher value,7.74% (inactive)
same,inhibition,[2],6.21%
CNc1nc(C)c(C#N)c(-c2ccccc2)c1C(C)=O,inhibition,[1],0.76% (inactive)
CC[C@]12c3[nH]c4ccccc4c3CCN1C(=O)C(CC(=O)NCCC1=CCCCC1)C[C@@H]2C(=O)N1CCN(C(=O)c2ccco2)CC1 (some centres not stated),inhibition,[1],inactive
CC(C)c1c(C(=O)N/N=C/c2ccc(OCc3ccccc3)cc2)nnn1-c1nonc1N,inhibition,[1],2.29% (inactive)
FC(F)(F)c1cccc(Cc2noc(CN(Cc3ccccn3)CC3CCCO3)n2)c1 (configuration not stated),inhibition,[1],6.18% (inactive)
CCc1ccccc1NC(=O)C1=CN2CCS(=O)(=O)N=C2C=C1,inhibition,[1],4.92% (inactive)
COC(=O)c1ccc(CSc2ccccc2NC(=S)Nc2cccc(SC)c2)o1,inhibition,[1],5.66% (inactive)
COC(=O)[C@@H](Cc1ccccc1)NC(=O)CC[C@H]1O[C@@H](n2cc(C)c(=O)[nH]c2=O)C[C@@H]1O,inhibition,[1],inactive
C=CCn1c(SCC(=O)c2cccs2)nc2sc(C)cc2c1=O,inhibition,[1],5.28% (inactive)
Cc1sc2nc(SCC(=O)c3cccs3)n(Cc3ccco3)c(=O)c2c1C,inhibition,[1],0.85% (inactive)
CCOCCCNC(=O)c1cn(C)c(=O)c2cc(OC)c(OC)cc12,inhibition,[1],2.15% (inactive)
c1ccc(C(c2c[nH]c3ccccc23)c2c[nH]c3ccccc23)nc1,inhibition,[1],6.07% (inactive)
CCOC(=O)c1c(-c2cccc(C)c2)csc1NC(=O)C1CC=CCC1C(=O)O (configuration not stated),inhibition,[1],1.95% (inactive)
COC(=O)c1c(-c2ccccc2)noc1C,inhibition,[1],inactive
CCC(CC)c1nnc(NC(=O)c2c(-c3ccccc3)noc2C)s1,inhibition,[1],inactive
CCOCc1nnc(NC(=O)c2c(-c3ccccc3)noc2C)s1,inhibition,[1],2.18% (inactive)
COC(=O)c1sccc1NC(=O)c1c(-c2ccccc2)noc1C,inhibition,[1],0.71% (inactive)
CCOC(=O)c1c(-c2ccc(F)cc2)csc1NC(=O)c1c(-c2ccccc2)noc1C,inhibition,[1],9.91% (inactive)
Cn1c(=O)c2c(nc(OCc3cccnc3)n2Cc2c(F)cccc2Cl)n(C)c1=O,inhibition,[1],inactive
Cc1ccc(NC(=O)C2CC(=O)N(c3ccc4c(c3)OCCO4)C2)nc1 (configuration not stated),inhibition,[1],0.81% (inactive)
COc1ccc(NC(=O)c2cc(S(=O)(=O)Nc3ccc(OC)cc3)cs2)cc1,inhibition,[1],1.17% (inactive)
O=C1CCc2cc(S(=O)(=O)N3CCC(C(=O)NC4CCCCCCC4)CC3)ccc2N1,inhibition,[1],0.11% (inactive)
CC1CCCCN1C(=O)CSc1nc(N)cc(=O)[nH]1 (configuration not stated),inhibition,[1],0.79% (inactive)
COC(=O)Cc1ccc(NC(=S)NCCSc2ccc(C)cc2)cc1,inhibition,[1],0.04% (inactive)
CCOC(=O)c1cnc(N2CCOCC2)[nH]c1=O,inhibition,[1],inactive
O=c1ccc(Cl)cn1Cc1ccccc1F,inhibition,[1],0.68% (inactive)
CCCNC(=O)CSc1nnc(NC(=O)C2CC(=O)N(c3ccccc3OC)C2)s1 (configuration not stated),inhibition,[1],0.13% (inactive)
CN(C)CCCNc1nc(N)c([N+](=O)[O-])c(NC2CCCCC2)n1,inhibition,[1],1.04% (inactive)
Nc1nc(NCCO)nc(NC2CCCCC2)c1[N+](=O)[O-],inhibition,[1],3.17% (inactive)
